A selection: hits, their analogues and other compounds. The true share with any hit is near 3%.
ATG4B inhibitor: inhibitors of human ATG4B cysteine protease. Q9Y4P1. hit rate 0.51% among 340,000. ATG4B cleavage of LC3-PLA2, NBD-HPC fluorescence, 1 h. inhibition, % at 8.33 µM; in the data active = inhibition above about 40%
DAGLB inhibitor: diacylglycerol lipase beta (human) inhibition; AID 504411; hit rate 0.059% among 340,000; inhibition, % at 5.17 µM; Q8NCG7; HEK293T DAGLB membrane lysate, EnzChek fluorogenic substrate; in the data active = inhibition above about 34%
pPAFAH inh: inhibitors of human plasma PAF acetylhydrolase (pPAFAH) | Q13093 | recombinant pPAFAH, FP-rhodamine probe fluorescence polarization | inhibition, % at 3.39 µM | hit rate 1.5% among 330,000;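 active = inhibition above the mean inhibition across the screen plus 3 SD, cut at about 25% in these data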;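 note: inhibitors block binding of the rhodamine activity-based probe so polarization drops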
PAFAH2 FP inh: PAFAH2 (human) inhibition; AID 492956; Q99487; hit rate 0.99% among 340,000; recombinant PAFAH2, FP-rhodamine activity probe, fluorescence polarization; inhibition, % at 3.39 µM;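 active = inhibition above the mean over all tested compounds plus 3 SD, cut at about 30% in these data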;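 note: inhibitors block probe labeling of enzyme so polarization drops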
PAFAH1B3 FP inh: PAFAH1B3 (human) inhibition. recombinant PAFAH1B3, FP-rhodamine probe, fluorescence polarization. hit rate 0.28% among 340,000. AID 492972. inhibition, % at 3.39 µM. Q15102;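 active = inhibition above the screen-wide average of all tested compounds plus 3 SD, cut at about 25% in these data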
PAFAH1B2 FP inh: PAFAH1B2 (human) inhibition. P68402. recombinant PAFAH1B2, FP-rhodamine activity probe, fluorescence polarization. inhibition, % at 3.39 µM. hit rate 1.2% among 340,000;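 active = inhibition above the mean of all tested compounds plus 3 SD, cut at about 24% in these data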
Target sequence (P68402 whole entry, looked up): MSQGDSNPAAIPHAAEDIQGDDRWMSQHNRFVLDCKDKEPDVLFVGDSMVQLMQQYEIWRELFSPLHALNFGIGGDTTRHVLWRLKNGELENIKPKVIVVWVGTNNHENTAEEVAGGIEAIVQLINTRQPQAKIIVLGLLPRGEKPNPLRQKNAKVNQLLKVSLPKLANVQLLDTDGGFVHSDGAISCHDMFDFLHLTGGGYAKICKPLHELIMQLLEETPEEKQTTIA
PAFAH2 confirm: confirmation of human PAFAH2 inhibitors; hit rate 65% among 2,300; recombinant PAFAH2, FP-rhodamine activity probe, fluorescence polarization; AID 493030; inhibition, % at 3.39 µM; shares compounds with PAFAH2 FP inh;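 active = mean inhibition over three repeats above a set limit taken from the earlier primary screen, cut at about 30% in these data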;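 note: inhibitor blocks binding of rhodamine activity probe so polarization falls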
PAFAH1B3 conf FP: confirmation of human PAFAH1B3 inhibitors; shares compounds with PAFAH1B3 FP inh; recombinant PAFAH1B3, FP-Rh activity-based probe, fluorescence polarization; inhibition, % at 3.39 µM; hit rate 30% among 390; AID 493032;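 active = average inhibition over triplicate runs above the hit cutoff set in the earlier primary screen, cut at about 25% in these data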
ATG4B conf: ATG4B (human) inhibition, single-dose confirmed | shares compounds with ATG4B inhibitor | ATG4B protease fluorescent substrate cleavage assay | inhibition, % at 8.33 µM | hit rate 92% among 320 | AID 504757; in the data active = inhibition above about 39%
PLA2 ctr: PLA2 (human) inhibition in ATG4B counter-screen; shares compounds with ATG4B inhibitor; purified PLA2, NBD-C6-HPC fluorescence, 45 min; hit rate 66% among 1,600; inhibition, % at 8.33 µM; AID 588402; in the data active = inhibition above about 50%
Target sequence (P04054 whole entry, looked up): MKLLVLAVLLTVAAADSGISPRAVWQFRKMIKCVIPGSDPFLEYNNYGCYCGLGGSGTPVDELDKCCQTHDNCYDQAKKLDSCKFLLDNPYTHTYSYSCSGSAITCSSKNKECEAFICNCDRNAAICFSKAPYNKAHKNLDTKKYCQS
Large screens that a line does not name were inactive (follow-up assays come after a bar, where shown); ! = repeats disagree.

COc1ccc(CN(CCC(c2ccccc2)c2ccc(OC(C)C)cc2)C(=O)CCl)cc1OC (stereo not drawn)	none
O=C(CSc1ccc2c(c1)OCCO2)Nc1ccc(Br)cn1	none
NC1=C(Br)C(=O)c2ncccc2C1=O	PAFAH1B3 FP inh 58 (no result: pPAFAH inh) | PAFAH1B3 conf FP 41
CC1(C)C(=O)OC(c2cccn2-c2ccc([N+](=O)[O-])cc2)C2(CCCCC2)C1=O (stereo not drawn)	PAFAH1B3 FP inh 48 | PAFAH1B3 conf FP inactive
COc1ccc(NC(=O)CSc2nc3ccccc3nc2N2CCCC2)c(OC)c1	none
CC(=O)c1ccc2c3c(cc(C)c2c1)CCCC3	none (no result: pPAFAH inh)
Cc1cc2cc(CCNS(=O)(=O)c3ccc(F)cc3)c(=O)[nH]c2cc1C	none
O=C(OCC(=O)N1CCOCC1)c1ccc2c(c1)OCCO2	none
COc1ccc(C2OC(=O)c3ccccc3S2)cc1 (stereo not drawn)	ATG4B inhibitor 54, PAFAH2 FP inh 86 | PAFAH2 confirm 78 | PLA2 ctr 54
COc1ccc(/C=C2\C(=O)NC(=O)c3ccccc32)cc1OC	PAFAH1B3 FP inh 40 (no result: pPAFAH inh) | PAFAH1B3 conf FP inactive
O=C1NC(c2ccccc2)C(c2ccccc2)N1 (stereo not drawn)	PAFAH1B3 FP inh 50 (no result: pPAFAH inh) | PAFAH1B3 conf FP 39
Cc1nn(-c2ccc(F)cc2)c2nc(N)c(C#N)c(-c3ccc(O)c(O)c3)c12	PAFAH1B3 FP inh 36 (no result: pPAFAH inh) | PAFAH1B3 conf FP inactive
COc1ccc(Nc2nc3ccccc3nc2NS(=O)(=O)c2cccs2)c(OC)c1	none
COc1ccccc1NC(=O)CSc1nc2[nH]ncc2c(=O)[nH]1	none
O=C(CSc1nc2ccsc2c(=O)n1CC1CCC(C(=O)O)CC1)c1ccc(Cl)cc1 (stereo not drawn)	PAFAH1B3 FP inh 27 | PAFAH1B3 conf FP inactive
O=[N+]([O-])c1cccc(S(=O)(=O)Nc2nc3ccccc3nc2Nc2cccc(S(=O)(=O)N3CCCCC3)c2)c1	ATG4B inhibitor 46, PAFAH2 FP inh 45 (no result: pPAFAH inh) | PAFAH2 confirm inactive | PLA2 ctr inactive
CCCc1cc(=O)[nH]c(SCC(=O)N2CCc3ccccc3C2)n1	none
CCCCOC(=O)c1ccc(NC(C)=O)cc1	none
Cc1ccc(C(=O)O/N=C2\CCCc3ccccc32)cc1	ATG4B inhibitor 43, PAFAH2 FP inh 42 | PAFAH2 confirm 40 | ATG4B conf 58 | PLA2 ctr inactive
Cc1cnc(C=NNC(N)=S)c2cccc(N)c12	PAFAH1B3 FP inh 34 (no result: pPAFAH inh) | PAFAH1B3 conf FP 51
O=C(NC1=C(Nc2ccc(F)cc2)C(=O)c2ccccc2C1=O)c1ccc(Cl)cc1	PAFAH1B3 FP inh 26 | PAFAH1B3 conf FP inactive
O=C(CSc1ccc2c(c1)OCCO2)Nc1ccc(Cl)cn1	PAFAH1B3 FP inh 26 | PAFAH1B3 conf FP inactive
CC(NC(=O)C1CCN(C(=O)c2cccs2)CC1)c1ccc(S(N)(=O)=O)cc1 (stereo not drawn)	none
O=C(COc1ccc(-c2ccccc2)cc1)NNC(=O)Nc1ccccc1	none
Cc1[nH][nH]c(=O)c1C(c1ccc(-c2cccc(Cl)c2)o1)c1c(C)[nH][nH]c1=O	PAFAH1B3 FP inh 46 | PAFAH1B3 conf FP inactive
CC(=O)N1c2ccc(S(=O)(=O)N3CCC(C(=O)N4CC(C)CC(C)C4)CC3)cc2CC1C (stereo not drawn)	none
O=C(CSc1nccc(=O)[nH]1)N1CCc2ccccc2C1	PAFAH1B3 FP inh 28 | PAFAH1B3 conf FP inactive
Cc1ccc(-c2ccc(/C=N/NC(=O)Cc3nnc(N)s3)o2)cc1Cl	ATG4B inhibitor 68, PAFAH2 FP inh 55 | PAFAH2 confirm inactive | PLA2 ctr 77
Cc1cc(NC2=CC(=O)C(=O)c3ccccc32)no1	PAFAH1B3 FP inh 33 (no result: pPAFAH inh) | PAFAH1B3 conf FP 34
CSCC(=O)NC1CCCN(C2Cc3ccccc3C2)C1 (stereo not drawn)	none

Screens (PubChem)
